Measurements: PubChem BioAssay (EPA / NIEHS)
Inconclusive results are not listed. Activity calls are given as the source filed them. How the source made its calls, unless noted: active means hit-call score of the fitted dose curve at least 0.9, where 1 is the maximum; inactive means score below 0.9.

How the values were obtained:
[1] = CCTE_Shafer_MEA_acute_spike_number: CCTE's Neural Acute Assay for Total Number of Spikes, Shafer Lab (AID 2284008);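 on AC50: curve fitted for decrease in spike count so AC50 reflects inhibitors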
In short: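 Total spike count from 40 min recordings before and during compound exposure (0.03-40 uM), given as per-well percent change. Cortical cultures from rat, DIV 13 or 15, 37 C; adaptive detection threshold 8x rms noise.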

[2] = CCTE_Shafer_MEA_acute_firing_rate_mean: CCTE's Neural Acute Assay for Mean Firing Rate, Shafer Lab (AID 2284009);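 further: analyzed for loss of signal so actives lower firing rate relative to DMSO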
In short: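 Percent change in well-mean firing rate was derived from extracellular spikes detected at 8x rms noise (300-5000 Hz band-pass) before and after a 40-min compound exposure. Cultures were primary rat cortical neurons, tested at 0.03-40 uM.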

[3] = CCTE_Harrill_HTTr_Viability_MCF7: CCTE's 6-hour Cell Viability Assessment for the High-Throughput Transcriptomics (HTTr) Platform, in MCF-7 cells cultured in DMEM + 10% fetal bovine serum, Harrill Lab (AID 2284010)
In short: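 MCF-7 cells in DMEM + 10% FBS, 384-well, exposed 6 h to an eight-point dilution series. Membrane integrity scored by high-content imaging of propidium iodide exclusion; bidirectional fit versus DMSO.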

[4] = CCTE_Shafer_MEA_acute_burst_number: CCTE's Neural Acute Assay for Single-Electrode Bursts, Shafer Lab (AID 2284013)
In short: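 Spontaneous network activity of primary rat cortical neurons was recorded extracellularly on microelectrode arrays at 37 C, with 40-min periods before and during exposure to 0.03-40 uM compound on DIV 13 or 15.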

[5] = CCTE_Shafer_MEA_acute_burst_duration_mean: CCTE's Neural Acute Assay for Mean Burst Duration, Shafer Lab (AID 2284014);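 further: hits are decreases in mean burst duration relative to DMSO controls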
In short: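 Read-out is the per-well percent change in mean burst duration (first to last spike within a single-electrode burst) between 40-min recordings before and after compound. Cultures were primary rat cortical neurons on MEAs, dosed at 0.03-40 uM on DIV 13 or 15.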

[6] = CCTE_Shafer_MEA_acute_per_burst_spike_number_mean: CCTE's Neural Acute Assay for Average Number of Spikes Per Burst, Shafer Lab (AID 2284015);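 further: hits are decreases in mean spikes per burst versus baseline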
In short: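 Percent change in mean spikes per single-electrode burst is compared between a 40 min baseline and a 40 min recording with compound (0.03-40 uM). Cultures were rat cortical neurons on MEA plates at DIV 13 or 15, recorded at 37 C, with DMSO as the negative control.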

[7] = CCTE_Shafer_MEA_acute_interburst_interval_mean: CCTE's Neural Acute Assay for Mean Interburst Interval, Shafer Lab (AID 2284016);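 further: percent change of mean interburst interval versus each well's own pre-dose baseline; curves fitted for decrease in interburst interval relative to DMSO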
In short: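 Percent change in mean single-electrode interburst interval was calculated per well from 40 min recordings before and after compound (0.03-40 uM). Recordings were made at 37 C on rat cortical cultures at DIV 13 or 15, with spikes detected at 8x rms threshold.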

[8] = CCTE_Shafer_MEA_acute_burst_percentage_std: CCTE's Neural Acute Assay for Standard Deviation of Burst Percentage, Shafer Lab (AID 2284018);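 further: fitted in the negative direction so actives lower burst percentage SD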
In short: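 Value is percent change from baseline in the across-electrode SD of spikes-in-bursts percentage, wells with >/= 10 active electrodes. Acute 40-min exposure to 0.03-40 uM on DIV 13 or 15 rat cortical cultures, recorded at 37 C after 40-min baseline.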

[9] = CCTE_Shafer_MEA_acute_per_network_burst_spike_number_mean: CCTE's Neural Acute Assay for Average Number of Spikes in a Network Burst, Shafer Lab (AID 2284019);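 on AC50: curve fitted for loss of signal so actives reduce spikes per network burst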
In short: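 Read-out is mean spike count per network burst, taken as percent change between a 40-min pre-exposure and a 40-min post-exposure recording per well. Rat primary cortical neurons on MEAs at 37 C, DIV 13 or 15; compounds at 0.03-40 uM.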

[10] = CCTE_Shafer_MEA_acute_per_network_burst_spike_number_std: CCTE's Neural Acute Assay for Standard Deviation of Number of Spikes in a Network Burst, Shafer Lab (AID 2284020);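 further: fitted for decrease in spike-number SD versus DMSO so actives lower it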
In short: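 Spontaneous network activity of primary rat cortical neurons is recorded extracellularly before and after a 40-min compound exposure (0.03-40 uM) at 37 C. The endpoint is the well's percent change in burst spike-number SD.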

[11] = CCTE_Shafer_MEA_acute_per_network_burst_electrodes_number_mean: CCTE's Neural Acute Assay for Mean Number of Electrodes in a Network Burst, Shafer Lab (AID 2284021);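 further: curves fitted for decreases only so hits reduce electrodes per burst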
In short: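 Percent change from baseline was computed as mean electrode count per network burst, comparing 40 min recordings before and during compound (0.03-40 uM) exposure. Cultures were rat cortical neurons at DIV 13 or 15, recorded on MEAs at 37 C with an adaptive 8x rms threshold.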

[12] = CCTE_Shafer_MEA_acute_cross_correlation_area: CCTE's Neural Acute Assay for Area of Cross Correlation, Shafer Lab (AID 2284024);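 further: area under pooled inter-electrode spike cross-correlation near zero lag as percent change from own baseline; curves fitted for loss of cross-correlation area so actives lower synchrony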;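 on outcome: rat primary cortical neuron networks on 48-well MEA at DIV 13 or 15 with 40 min exposure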
In short: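 Percent change in well-wide cross-correlation area (window around zero lag) between 40 min baseline and 40 min post-compound recordings, 37 C; rat cortical cultures on MEA at DIV 13 or 15, dosed 0.03-40 uM, wells needing >/= 10 active electrodes.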

[13] = CCTE_Shafer_MEA_acute_cross_correlation_HWHM: CCTE's Neural Acute Assay for Cross Correlation at Half Width at Half Maximum, Shafer Lab (AID 2284026);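 further: percent change per well from pre-dose baseline in spike cross-correlogram half width; hits are a decrease in cross-correlogram half width relative to DMSO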
In short: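 Per-well percent change in cross-correlogram half width at half maximum, derived from 40-min recordings before and after compound (0.03-40 uM) at 37 C. Cultures were rat cortical neurons, DIV 13 or 15, with adaptive spike detection at 8x rms.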

[14] = target: Nucleoli Translocation, AR (gene 367) (UniProt P10275); experiment: UPITT_HCI_U2OS_AR_TIF2_Nucleoli_Antagonist: University of Pittsburgh U2OS Androgen Receptor-Transcriptional Intermediary Factor 2 (AR-TIF2) Antagonism High Content Imaging Assay for Nucleoli Translocation (AID 2283997; active means hit-call score of the fitted dose curve at least 0.9, where 1 is the maximum)
Nucleoli Translocation, AR (gene 367), sequence (P10275 whole entry, looked up): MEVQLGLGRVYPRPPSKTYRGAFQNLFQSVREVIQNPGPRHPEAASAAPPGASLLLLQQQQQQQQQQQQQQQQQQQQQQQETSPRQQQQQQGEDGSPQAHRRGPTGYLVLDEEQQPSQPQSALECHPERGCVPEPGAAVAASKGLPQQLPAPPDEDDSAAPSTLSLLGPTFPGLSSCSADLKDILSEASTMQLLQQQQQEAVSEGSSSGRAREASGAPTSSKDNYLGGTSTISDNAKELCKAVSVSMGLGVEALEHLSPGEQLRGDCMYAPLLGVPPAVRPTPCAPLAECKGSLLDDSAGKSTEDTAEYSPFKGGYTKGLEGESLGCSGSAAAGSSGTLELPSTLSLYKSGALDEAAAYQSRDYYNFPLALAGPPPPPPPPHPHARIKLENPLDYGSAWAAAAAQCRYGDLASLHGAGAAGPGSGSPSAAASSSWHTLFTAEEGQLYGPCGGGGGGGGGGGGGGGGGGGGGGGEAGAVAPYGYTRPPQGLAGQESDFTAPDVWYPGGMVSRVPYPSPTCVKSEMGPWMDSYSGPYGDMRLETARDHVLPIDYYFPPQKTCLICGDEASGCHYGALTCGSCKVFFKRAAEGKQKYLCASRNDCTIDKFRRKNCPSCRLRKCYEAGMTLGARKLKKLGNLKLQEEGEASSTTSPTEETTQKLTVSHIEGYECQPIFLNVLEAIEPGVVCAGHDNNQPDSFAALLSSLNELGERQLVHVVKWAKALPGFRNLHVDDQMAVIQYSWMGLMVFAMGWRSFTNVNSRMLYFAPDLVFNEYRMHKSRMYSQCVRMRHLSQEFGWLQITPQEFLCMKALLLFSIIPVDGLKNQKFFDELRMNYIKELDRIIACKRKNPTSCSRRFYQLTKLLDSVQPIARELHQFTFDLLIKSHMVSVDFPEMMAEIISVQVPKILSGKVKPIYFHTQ
In short: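 Measured quantity was AR-RFP fluorescence localized to nucleoli in engineered U2OS cells also bearing TIF2-GFP, acquired on automated high-content imagers. Primary testing used 20 uM compound; actives were confirmed in triplicate wells.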

[15] = target: Nucleoli Translocation, AR (gene 367) (UniProt P10275); experiment: UPITT_HCI_U2OS_AR_TIF2_Nucleoli_Agonist: University of Pittsburgh U2OS Androgen Receptor-Transcriptional Intermediary Factor 2 (AR-TIF2) Agonism High Content Imaging Assay for Nucleoli Translocation (AID 2283998; active means hit-call score of the fitted dose curve at least 0.9, where 1 is the maximum)
In short: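 Nucleolar translocation of AR-RFP, with TIF2-GFP coexpressed in human osteosarcoma U2OS, imaged by high-content fluorescence. Compounds tested singly at 20 uM final, confirmed in triplicate, then titrated 0.195–50 uM final; gain-of-signal relative to DMSO.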

[16] = target: Ratio of Nucleoli Translocation and Cytoplasm, AR (gene 367) (UniProt P10275); experiment: UPITT_HCI_U2OS_AR_TIF2_Nucleoli_Cytoplasm_Ratio_Antagonist: University of Pittsburgh U2OS Androgen Receptor-Transcriptional Intermediary Factor 2 (AR-TIF2) Antagonism High Content Imaging Assay for Ratio of Nucleoli Translocation and Cytoplasm (AID 2283999; active means hit-call score of the fitted dose curve at least 0.9, where 1 is the maximum;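 further: antagonists lower the DHT-driven ratio of nucleolar to cytoplasmic red signal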)
Ratio of Nucleoli Translocation and Cytoplasm, AR (gene 367), sequence (P10275 whole entry, looked up): as above
In short: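 U2OS cells co-expressing RFP-tagged human AR and GFP-tagged TIF2, antagonist mode with DHT as baseline. Nucleolar-to-cytoplasmic red fluorescence ratio imaged by high-content microscopy; final compound 20 uM (0.2% DMSO) primary, 0.195–50 uM (0.5% DMSO) concentration-response.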

[17] = target: Ratio of Nucleoli Translocation and Cytoplasm, AR (gene 367) (UniProt P10275); experiment: UPITT_HCI_U2OS_AR_TIF2_Nucleoli_Cytoplasm_Ratio_Agonist: University of Pittsburgh U2OS Androgen Receptor-Transcriptional Intermediary Factor 2 (AR-TIF2) Agonism High Content Imaging Assay for Ratio of Nucleoli Translocation and Cytoplasm (AID 2284000; active means hit-call score of the fitted dose curve at least 0.9, where 1 is the maximum;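 further: hits raise the red nucleolar to cytoplasm ratio above vehicle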)
In short: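 Read-out first: nucleolar-to-cytoplasm ratio of red (AR-RFP) signal, quantified by high-content imaging in U2OS cells co-expressing TIF2-GFP. Activity is scored as signal increase over DMSO. Single-point screening used 20 uM final (0.2% DMSO).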

[18] = CCTE_Harrill_HTTr_Apoptosis_MCF7: CCTE's 6-hour Apoptosis Assessment for the High-Throughput Transcriptomics (HTTr) Platform, in MCF-7 cells cultured in DMEM + 10% fetal bovine serum, Harrill Lab (AID 2284011)
In short: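 High-content imaging of CellEvent Caspase 3/7 Green signal follows a six-hour exposure, with eight concentrations per chemical. MCF-7 cells grown in DMEM plus 10% fetal bovine serum; activity fitted in both directions against DMSO.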

[19] = CCTE_Harrill_HTTr_CellCount_MCF7: CCTE's Cell Proliferation Assessment for the High-Throughput Transcriptomics (HTTr) Platform, Harrill Lab (AID 2284012; active means hit-call score of the fitted dose curve at least 0.9, where 1 is the maximum;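 further: cells exposed to compound for six hours; intended direction is loss of nuclei count meaning fewer cells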)
In short: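 MCF7 cells exposed 6 hours to an eight-point dilution series; Hoechst-stained nuclei counted by high-content imaging. Bidirectional curve fitting against DMSO baseline.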

DIO1 (gene 1733) = experiment: CCTE_GLTED_hDIO1: CCTE's human Deiodinase 1 (DIO1) Inhibition Assay, Great Lakes Toxicology and Ecology Division (GLTED) Lab (AID 2283987; active means hit-call score of the fitted dose curve at least 0.9, where 1 is the maximum;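 further: isolated human DIO1 enzyme in a cell-free setup rather than cells; enzyme activity read as free iodide liberated from substrate via Sandell-Kolthoff colorimetry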)
In short: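 Inhibition read as reduced iodide release: after 3 h of human DIO1 with chemical, free iodide is quantified colorimetrically (Sandell-Kolthoff cerium/arsenic reaction). Triplicate plates, DMSO baseline.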

CC(=O)[C@H]1CC[C@H]2[C@@H]3CC=C4C[C@@H](O)CC[C@]4(C)[C@H]3CC[C@]12C
AC50 [1]: 7.9 nM (active)
AC50 [2]: 5.37 nM (active)
outcome [3]: inactive
AC50 [4]: 14.4 nM (active)
outcome [5]: inactive
outcome [6]: inactive
outcome [7]: inactive
outcome [8]: inactive
AC50 [9]: 15000 nM (active)
outcome [10]: inactive
outcome [11]: inactive
AC50 [12]: 3 nM (active)
outcome [13]: inactive

OC1OC[C@@H](O)[C@H](O)[C@H]1O (stereo partly drawn)
outcome [1]: inactive
outcome [2]: inactive
outcome [4]: inactive
outcome [5]: inactive
outcome [6]: inactive
outcome [7]: inactive
AC50 [8]: 1210 nM (active)
outcome [9]: inactive
outcome [10]: inactive
outcome [11]: inactive
outcome [12]: inactive
outcome [13]: inactive

CC[Si](OC(C)=O)(OC(C)=O)OC(C)=O
outcome [1]: inactive
outcome [2]: inactive
AC50 [4]: 429 nM (active)
outcome [5]: inactive
outcome [6]: inactive
outcome [7]: inactive
outcome [8]: inactive
outcome [9]: inactive
outcome [10]: inactive
outcome [11]: inactive
outcome [12]: inactive
outcome [13]: inactive

c1ccc2c(c1)c1cccc3ccc4cccc2c4c31
outcome [14]: inactive
outcome [15]: inactive
outcome [16]: inactive
outcome [17]: inactive
outcome [18]: inactive
outcome [19]: inactive

CCCCC(CC)COC(=O)/C=C\C(=O)OCC(CC)CCCC (stereo not drawn)
outcome [14]: inactive
outcome [15]: inactive
outcome [16]: inactive
outcome [17]: inactive
outcome [3]: inactive
outcome [18]: inactive
outcome [19]: inactive

c1ccc2[nH]ccc2c1
outcome [14]: inactive
outcome [15]: inactive
outcome [16]: inactive
outcome [17]: inactive
outcome [3]: inactive
outcome [19]: inactive

O=Nc1ccc(Nc2ccccc2)cc1
AC50 [14]: 2560 nM (active)
outcome [15]: inactive
AC50 [16]: 2510 nM (active)
outcome [17]: inactive
outcome [3]: inactive
outcome [18]: inactive

COc1cc(C=O)ccc1OC(=O)C(C)C
outcome [1]: inactive
outcome [2]: inactive
outcome [3]: inactive
outcome [18]: inactive
outcome [19]: inactive
outcome [4]: inactive
outcome [5]: inactive
outcome [6]: inactive
outcome [7]: inactive
outcome [8]: inactive
AC50 [9]: 3800 nM (active)
AC50 [10]: 3760 nM (active)
outcome [11]: inactive
outcome [12]: inactive
outcome [13]: inactive

O=c1cc(-c2ccccc2)oc2cc(O)cc(O)c12
outcome [14]: inactive
outcome [16]: inactive
outcome [17]: inactive
outcome [3]: inactive
outcome [18]: inactive

CN(C)C(=N)N=C(N)N
outcome [1]: inactive
outcome [2]: inactive
outcome [3]: inactive
outcome [19]: inactive
outcome [4]: inactive
outcome [5]: inactive
outcome [6]: inactive
outcome [7]: inactive
outcome [8]: inactive
outcome [9]: inactive
outcome [10]: inactive
outcome [11]: inactive
outcome [12]: inactive
outcome [13]: inactive

BrC1CCC(Br)C(Br)CCC(Br)C(Br)CCC1Br (stereo not drawn)
AC50 [14]: 43500 nM (active)
outcome [15]: inactive
outcome [16]: inactive
outcome [17]: inactive
outcome [3]: inactive
outcome [18]: inactive
outcome [19]: inactive

NCCCN1CCOCC1
outcome [14]: inactive
outcome [15]: inactive
outcome [17]: inactive

Nc1cc([N+](=O)[O-])ccc1O
AC50 [1]: 2980 nM (active)
outcome [2]: inactive
outcome [4]: inactive
outcome [5]: inactive
AC50 [6]: 25100 nM (active)
outcome [7]: inactive
outcome [8]: inactive
AC50 [9]: 40.3 nM (active)
AC50 [10]: 226 nM (active)
outcome [11]: inactive
outcome [12]: inactive
AC50 [13]: 24400 nM (active)

CCCCCCCCCCCCCCCC(=O)OC[C@H](O)[C@H]1OC(=O)C(O)=C1O
AC50 (DIO1 (gene 1733)): 89600 nM (active)
outcome [14]: inactive
outcome [15]: inactive
outcome [16]: inactive
outcome [17]: inactive
